Common to all, as to details: concentration: 1 μM,replicates: in singlicate; n = 1
Test [1] concerns ADCK4.
Test [2] concerns AKT1.
The test system of test [3] is AKT2.
Test [4] concerns AKT3.
In test [5] the test system is ALK.
For test [6], the system named is T1, AMPK-alpha1.
T1 construct: gene PRKAA1

Test [7] has as its system T2, AMPK-alpha2.
T2 construct: gene PRKAA2

Test [8] concerns ANKK1.
For test [9], the system named is T3, ARK5.
T3 construct: gene NUAK1

The subject of test [10] is T4, ASK1.
T4 construct: gene MAP3K5

Here are results for 13 molecules from publication PMC5540273 (PLoS ONE, 2017).

Molecules are shown by their SMILES.
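Further: KINOMEscan kinase panel screen.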

`C=CC(=O)Nc1cc2c(Nc3ccc(F)c(Cl)c3)ncnc2cc1OCCCN1CCOCC1` [GW781483]: the “%Inh” value turned out to be 19% in test [1]; 1% in test [2]; 0% in test [3]; 7% in test [4]; 14% in test [5]; 0% in test [6]. In addition, the “%Inh” value in test [7], in [8], in [9] and in test [10] was 0% throughout.

As for `Cc1cc(C(=O)Nc2ccc(Oc3ccc4nc(NC(=O)C5CC5)cn4n3)cc2)nn1-c1ccccc1`, the “%Inh” value is 0% in test [1]; 18% in test [2]; 0% in test [3]; 0% in test [4]; 2% in test [5]; 0% in test [6]. Also, the “%Inh” value in test [7] amounted to 18%; in test [8], 0%; in test [9], 0%; in test [10], 0%.

With `CC(C)N1C(=O)Cc2cc(Nc3ncc(C(F)(F)F)c(NCc4cccc(S(C)(=O)=O)c4)n3)ccc21`, the “%Inh” value is listed as 9% in [1]; 0% in test [2]; 0% in test [3]; 0% in [4]; 0% in test [5]; 0% in test [6]. The “%Inh” value is 0% in [7], 38% in test [8], 62% in test [9] and 0% in [10].

For the molecule `CNC(=O)c1ccccc1Sc1ccc2c(/C=C/c3ccccn3)n[nH]c2c1`, the “%Inh” value in test [1] was 0%; in test [2], 0%; in [3] it was 0%; in test [4] it was 0%; in test [5], 2%; in test [6], 15%. Moreover, the “%Inh” value came out at 4% in test [7], 0% in [8], 2% in [9] and 0% in test [10].

With `Cc1ccc(-n2nc(C(C)(C)C)cc2NC(=O)Nc2ccc(OCCN3CCOCC3)c3ccccc23)cc1` [GW839464], the “%Inh” value in test [1] amounted to 7%; in test [2] it was 9%; in test [3], 0%; in [4], 0%; in [5], 0%; in [6] it was 15%. The “%Inh” value in [7] is listed as 9%; in test [8] it was 30%; in test [9], 0%; in [10], 11%.

With `CN(C)CC(O)COc1ccc(Nc2nccc(-c3cnn4nc(N5CCOCC5)ccc34)n2)cc1` (stereo not shown) [GW767488], the “%Inh” value turned out to be 0% in test [2]; 0% in [3]; 1% in test [4]; 35% in [5]; 4% in [6]; 0% in test [7]. Moreover, the “%Inh” value in test [8] was 33%; in [9], 25%; in test [10], 9%.

For the molecule `Cc1cc2cn[nH]c2cc1-c1cccc2c(N)c(C(N)=O)nnc12`, the “%Inh” value in test [1] amounted to 0%; in [2] it was 0%; in test [3], 0%; in test [4] it was 0%; in test [5] it was 67%; in [6] it was 87%. In addition, the “%Inh” value was 74% in test [7], 32% in test [8], 0% in test [9] and 13% in [10].

Consider `C[C@H]1Oc2cc(cnc2N)-c2c(nn(C)c2C#N)CN(C)C(=O)c2ccc(F)cc21`, for which the “%Inh” value in [1] is 0%; in test [2], 22%; in test [3], 11%; in test [4] it was 0%; in [6], 29%; in test [7] it was 11%. Further, the “%Inh” value in [8] is on record as 0%; in test [9], 24%; in [10], 28%.

As for `O=C(NCCCN1CCOC1=O)c1cnc(NCc2cc(Cl)ccc2Cl)nc1NC1CCCC1`, the “%Inh” value in [1] amounted to 18%; in [2] it was 12%; in [3] it was 4%; in [4], 0%; in [5] it was 0%; in test [6], 14%. For the same molecule, the “%Inh” value in [7] is listed as 14%; in [8], 0%; in test [9] it was 9%; in test [10] it was 9%.

In the case of `NC(=O)c1cc(-c2ccccc2)cc2c(C3CCNCC3)c[nH]c12` [GSK301362], the “%Inh” value was found to be 19% in test [1]; 0% in test [2]; 14% in [3]; 27% in [4]; 29% in test [5]; 6% in test [6]. The “%Inh” value was determined as 45% in test [7], 0% in [8], 31% in test [9] and 0% in [10].

With `Cc1ccc2c(-c3ccncc3)c(-c3ccc(F)cc3)nn2c1.Cl` [GW461484], the “%Inh” value in [1] stood at 17%; in test [2] it was 0%; in test [3], 1%; in [4] it was 17%; in test [5], 9%; in test [6] it was 11%. Also, the “%Inh” value came out at 1% in test [7], 21% in [8], 13% in [9] and 0% in test [10].

As for `Cl.Oc1cc(-c2nc(-c3ccccc3)[nH]c2-c2ccncc2)ccc1Cl` [SB-386023], the “%Inh” value in test [1] is recorded as 10%; in [2], 0%; in test [3], 0%; in test [4] it was 0%; in test [5] it was 0%; in test [6] it was 3%. The “%Inh” value in test [7] was determined as 0%; in test [8], 0%; in [9], 0%; in test [10], 12%.

With `COc1ccc(C[C@@H](CN)NC(=O)c2cc(Br)c(-c3ccnc4[nH]ccc34)s2)cc1.Cl.Cl` [GSK1389063], the “%Inh” value in [1] is given as 97.6%; in [2], 94.4%; in [4] it was 91.9%; in test [5], 63%; in test [6], 91.4%; in [7] it was 89%. Moreover, the “%Inh” value in test [8] was found to be 5%; in test [9], 96.8%; in [10] it was 0%.
